High-throughput results: PubChem BioAssay, several laboratories
Only some compounds are listed: those with a hit (about 1.6% of all), similar ones and a draw of the others.
HUVEC tox TNFa = toxic to HUVEC cells under TNF alpha stimulation | cell count reduction, % at 2 µM | HUVEC TNFalpha-stimulated, Hoechst cell count, imaging | actives 0.17% (n = 93,000);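 active means cell count reduction exceeding the screen mean by over 5 SD, scaled to untreated wells per plate, cut at about 78% in these data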;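 further: cells counted after 24 h of TNF alpha exposure following the 1 h pretreatment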
S1P2 blocker = blocks the human S1P2 receptor; O95136; cell-based S1P2 antagonist assay, inhibition at 5 uM; inhibition, % at 5 µM; actives 0.21% (n = 97,000); in the data active means inhibition above about 45%;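 further: CRE beta-lactamase reporter cells expressing human S1P2 stimulated with S1P; 0% = agonist at EC80 alone and 100% = agonist plus reference antagonist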
Target sequence (O95136 whole entry, looked up): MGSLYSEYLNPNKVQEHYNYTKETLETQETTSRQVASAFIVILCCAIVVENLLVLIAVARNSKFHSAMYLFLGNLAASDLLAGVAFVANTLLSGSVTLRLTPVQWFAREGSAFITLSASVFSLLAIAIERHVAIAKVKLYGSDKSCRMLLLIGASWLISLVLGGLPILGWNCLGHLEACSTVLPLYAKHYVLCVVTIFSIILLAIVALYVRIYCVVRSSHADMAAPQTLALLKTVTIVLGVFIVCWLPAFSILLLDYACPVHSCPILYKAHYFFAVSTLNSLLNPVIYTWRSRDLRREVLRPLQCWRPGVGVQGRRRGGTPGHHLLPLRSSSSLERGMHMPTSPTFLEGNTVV
VCAM1 TNFa inh = reduces TNF alpha induced VCAM1 expression in HUVEC. inhibition, % at 2 µM. actives 0.48% (n = 95,000). HUVEC TNFa-induced VCAM-1 immunofluorescence, high-content imaging. AID 802;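 active means inhibition above the batch mean plus 3 SD, with images confirmed as a hit by eye, cut at about 37% in these data; inconclusive means inhibition above that limit but hit not confirmed in images; inactive means inhibition not above that limit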;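 further: 0% = TNF-stimulated DMSO wells and 100% = unstimulated control wells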
F-actin modifier = alters cytoskeleton assembly in HUVEC cells; actives 0.18% (n = 91,000); inhibition, % at 2 µM; HUVEC TNFa F-actin phalloidin imaging, high content;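 active means inhibition above the batch mean plus 3 SD and confirmed as a hit by visual image inspection, cut at about 30% in these data, passing the limit was not always enough; inconclusive means above the inhibition threshold but rejected on visual inspection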
S1P2 ag = S1P2 (human) receptor agonism | S1P2-expressing cell line, agonist reporter read-out | actives 0.46% (n = 97,000) | O95136 | activation, % at 4.5 µM; in the data active means activation above about 16%;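 further: 0% = vehicle low control and 100% = maximal reference agonist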
E-sel TNF inh = TNF alpha driven E-selectin expression inhibition | inhibition, % at 2 µM | HUVEC TNFa-induced E-selectin immunofluorescence, high content | actives 0.71% (n = 120,000) | AID 1246;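 active means inhibition above the batch mean plus 3 SD, and confirmed as a hit on visual image review, cut at about 43% in these data; inconclusive means passes the inhibition cutoff but fails visual image review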;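 further: 0% = TNF-stimulated DMSO wells and 100% = unstimulated control wells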
* hit, by the source's call; ? = inconclusive; · = not tested or not shown.

SMILES	HUVEC tox TNFa	S1P2 blocker	VCAM1 TNFa inh	F-actin modifier	S1P2 ag	E-sel TNF inh
C/C(=N/NC(=O)c1ccc2c(c1)OCO2)c1cccc(NC(=O)C(C)(C)C)c1	-26	-12	-2	10	41*	-27
CCOC(=O)c1ccc(NC(=O)Cn2ncc(Cl)c(Cl)c2=O)cc1	·	·	·	·	·	100*
CCN(CC)c1ccc2cc(-c3nc4ccccc4[nH]3)c(=O)oc2c1	-21	34	13	48*	-11	5
CC1=C(C(=O)Nc2ccc(F)cc2)C(c2ccc(C)o2)C2=C(CC(C)(C)CC2=O)N1 (stereo unspecified)	0	11	36	6	21*	36
Cc1cc(C)c2nc(SCC(=O)N3CC(=O)Nc4ccccc43)c(C#N)cc2c1	89*	-3	100*	27	0	-36
CCCn1c2ccccc2c2nnc(SC(CC)C(=O)Nc3sc4c(c3C#N)CCCC4)nc21 (stereo unspecified)	-8	-23	-3	12	-2	34
Cc1cc(NC(=O)C2CC=CCC2C(=O)O)no1 (stereo unspecified)	-11	2	6	0	1	-10
CCn1nnnc1-c1ccc(OC)c(S(=O)(=O)NCc2ccccc2)c1	0	15	4	26	-9	88*
O=C(Cc1ccc(-n2cccc2)cc1)NC1CCCCCC1	-10	5	41*	-9	-4	-18
COc1ccccc1NC(=O)Cn1nnc(-c2ccccc2NC(=O)c2cc3ccccc3oc2=O)n1	-3	28	11	-28	-4	-20
CC(C)c1nnc(NC(=O)CCC(=O)N2CCN(C3CCCCC3)CC2)s1	23	-3	36*	-3	-8	21
Cc1ccc(SCCNC(=O)c2cccc([N+](=O)[O-])c2C)cc1	-3	7	-14	3	-5	-18
CCCCOc1ccc2ccccc2c1C=O	-20	-39	7	9	-2	52*
COc1ccc(N2CCn3c2nc2c3c(=O)n(CCCc3ccccc3)c(=O)n2C)c(OC)c1	21	58*	13	27	-4	·
CCn1c(SCC(=O)Nc2ccccc2)nnc1C1CCCCC1	-22	2	-6	23	-4	60*
C=CCSc1nncn1/N=C/c1ccc(OC)cc1	-33	11	-13	0	-9	-24
COc1ccc(OCCC(=O)OCC(=O)NCc2ccccc2)cc1	·	·	·	·	·	-7
Cc1ccc(NC(=O)c2ccc(OC(F)(F)F)cc2)cc1S(=O)(=O)N(C)C	·	·	·	·	·	-32
O=[N+]([O-])c1ccc(-n2nncc2-c2ccc(Cl)cc2)cc1	-17	-6	15	-6	-1	1
CN1CCCN(S(=O)(=O)c2ccc(Cl)c(Cl)c2)CC1	·	·	·	·	·	100*
CCOC(=O)c1ccc(NC(=O)CC2C(=O)N(c3cccc(OC)c3)C(=O)N2CCOC)cc1 (stereo unspecified)	-13	-7	-5	19	-5	-2
Cc1cc(C)n2nc(C(=O)NNC(=O)c3ccccc3)nc2n1	·	·	·	·	·	-1
Cc1ccccc1NC(=S)NCc1cccs1	-5	-6	19	-1	-8	3
O=S(=O)(c1ccc(Br)s1)N1CCN(c2ccccc2)CC1	20	2	84*	36*	0	-4
CCOC(=O)C1=C(SCC)c2cc3c(n2C1=O)CCCC3	-16	-9	1	30*	-7	-10
SMILES	HUVEC tox TNFa	S1P2 blocker	VCAM1 TNFa inh	F-actin modifier	S1P2 ag	E-sel TNF inh
CC1=NNC(=O)C1CCC(=O)N/N=C/C(Br)=C/c1ccccc1 (stereo unspecified)	·	·	·	·	·	-35
COc1ccc2nc(SCC(=O)N3CC(=O)Nc4ccccc43)c(C#N)cc2c1	-13	-8	-12	28	-1	-14
CC1=C([N+](=O)[O-])C(c2cccc(Br)c2)C2=C(N1)c1ccccc1C2=O (stereo unspecified)	74	-23	93*	-3	-5	-33
Cc1nc2ccccc2n1CCCOc1ccccc1	88*	6	62*	-6	-7	-1
CCOC(=O)CN(C(=O)CSc1nnc(COc2ccc(OC)cc2)n1C)c1ccccc1	-14	14	-6	24	96*	-11
CCCN1CCc2[nH]c(=S)[nH]c(=O)c2C1	·	·	·	·	·	68*
O=C(CSc1nc2c(c(=O)n1-c1ccc(F)cc1)SCC2)N1CCCC1	-8	6	-4	·	-2	·
Cc1nc2ccc(Nc3nc4cc(S(=O)(=O)N5CCOCC5)ccc4o3)cc2s1	-22	4	-7	11	-4	-5
CCC(CC)C(=O)N(c1ccc(F)cc1)C1C=CS(=O)(=O)C1 (stereo unspecified)	-33	-12	11	-22	1	·
COc1ccc(S(=O)(=O)N(CC(=O)NC2CC2)c2ccc(C)cc2)cc1OC	2	0	6	-2	-4	-14
CCCCCCCCNC(=O)c1cccnc1SCC(=O)Nc1ccc(OC)cc1OC	·	·	·	·	·	5
COc1ccc(OCC(=O)N2CCN(C(=O)Cc3ccccc3)CC2)cc1	-3	6	-8	2	-8	-19
Nc1nc(C(F)(F)F)c(Br)c(=O)n1N	·	·	·	·	·	-30
O=C([C@H](O)c1ccccc1)N1CCC[C@H]1CO	·	·	·	·	·	2
O=C1CCCN1CCCNc1ncnc2c1[nH]c1ccc(Cl)cc12	6	11	-4	3	17*	3
c1ccc(OCc2noc(CN3CCC(C4CCCCC4)C3)n2)cc1 (stereo unspecified)	·	·	·	·	·	3
O=C(NC(=O)c1ccncc1)NC(c1ccccc1)c1ccccc1	-5	21	-6	0	-6	19
O=C(Nc1nnc(-c2ccco2)s1)C1CC1	-7	8	3	12	-2	95*
COc1cccc(OC)c1NC(=O)CN1CCC(NC(=O)c2cccc(F)c2)CC1	92*	-28	100*	70*	-1	23
CC(C)(C)NC(=O)CSc1nsc(SCC(=O)NC(C)(C)C)c1C#N	55	34	72*	6	-8	·
Cc1noc(C)c1S(=O)(=O)N1CCN(C(c2ccccc2)c2ccc(Cl)cc2)CC1 (stereo unspecified)	86*	15	-16	27	-2	·
Cc1nnc(SCc2cn3ccsc3n2)n(N)c1=O	82*	-12	62*	31	-6	-14
Cc1ccccc1NC1=C/C(=N\S(=O)(=O)c2cccs2)c2ccccc2C1=O	32	41	86*	-2	8	76*
COc1cc(OC)cc(C(=O)N2CCC(N3CCCCCC3)CC2)c1	-13	-2	17	-3	2	24
CCOc1cc(C2C(C(=O)OC(C)C)=C(C)N=C3SCCC(=O)N32)ccc1OC(C)=O (stereo unspecified)	-4	-9	-1	4	1	-35
O=C(COc1ccc(-c2nnco2)cc1)NC1CCCc2ccccc21 (stereo unspecified)	·	·	·	·	·	-12
CN(Cc1ccccc1)Cc1nc2c(c(=O)n(C)c(=O)n2C)n1Cc1ccc(F)cc1	-15	0	2	0	39*	·
COC(=O)c1cccc(S(=O)(=O)N(Cc2ccco2)Cc2cc3ccc(OC)cc3[nH]c2=O)c1	61	31	87*	-28	-9	·
Cc1ccc(CSc2nnc(-c3ccncc3)o2)c(C)c1	·	·	·	·	·	-11
